Screens (PubChem BioAssay)
Bim-Mcl-1 – inhibitors of Bim peptide binding to Mcl-1, primary screen, biochemical, bead-based flow cytometry, multiplex; Induced myeloid leukemia cell differentiation protein Mcl-1 (Homo sapiens), Q07820; Bim peptide-Mcl-1 binding; inhibition, % at 10 µM; 0.1% of 190,000 active; in the data active = inhibition above about 40%;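 note: 0% = no compound tracer wells and 100% = peptide blocker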
NCF1 inh – p47phox/p22phox peptide binding inhibitors, primary screen, biochemical, uHTS, NADPH oxidase regulatory subunit; Neutrophil cytosol factor 1 (Homo sapiens), P14598; fluorescence polarization, 2 h; inhibition, % at 24.7 µM; 0.53% of 220,000 active; AID 1274, 2008;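 note: 0% = p47phox with labelled peptide and 100% = labelled peptide alone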
Mcl1 Noxa PPI – Mcl-1/Noxa binding inhibitors, primary screen, biochemical, TR-FRET, 1536-well; Induced myeloid leukemia cell differentiation protein Mcl-1 (Homo sapiens), Q07820; TR-FRET Mcl-1/Noxa peptide binding, 2 h; inhibition, % at 21.7 µM; 1.5% of 220,000 active; AID 1022, 2008;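 active = compounds that cut the protein-peptide binding signal by more than 50% relative to plate controls in a single-dose test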;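 note: His-tagged Mcl-1 with rhodamine Noxa BH3 peptide and terbium anti-His antibody; 0% = Mcl-1 plus Noxa peptide wells and 100% = peptide-only wells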
Mcl1 Bid PPI – Mcl-1/Bid binding inhibitors, primary screen, biochemical, TR-FRET, 1536-well | inhibition, % at 21.7 µM | TR-FRET Mcl-1/Bid-Dy647 peptide binding | AID 1021, 2008 | Induced myeloid leukemia cell differentiation protein Mcl-1 (Homo sapiens), Q07820 | 0.97% of 220,000 active;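 active = compounds that cut the binding signal by more than half at the single screening dose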;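 note: His-tagged Mcl-1 with europium anti-His antibody binding Bid BH3 peptide; 0% = Mcl-1 plus peptide wells and 100% = peptide-only wells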
eIF4E 4G PPI – eIF4E–eIF4G protein interaction inhibitors, primary screen, biochemical, uHTS, TR-FRET, eIF4GI fragment | TR-FRET eIF4E-eIF4GI(517-606) binding, 2 h | inhibition, % at 21.7 µM | 0.37% of 220,000 active | AID 782, 2007;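 note: 0% = full FRET control wells and 100% = background wells lacking eIF4GI fragment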
Target sequence (P63073 whole entry, looked up, the tested form may be a part): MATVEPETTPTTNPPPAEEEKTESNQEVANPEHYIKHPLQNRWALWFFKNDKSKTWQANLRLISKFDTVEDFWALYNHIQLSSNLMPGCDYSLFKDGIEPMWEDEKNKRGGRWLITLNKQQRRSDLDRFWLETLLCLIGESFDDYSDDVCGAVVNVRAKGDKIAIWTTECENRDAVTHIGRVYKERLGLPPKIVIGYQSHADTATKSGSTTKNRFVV
Target sequence (Q04637 whole entry, looked up, the tested form may be a part): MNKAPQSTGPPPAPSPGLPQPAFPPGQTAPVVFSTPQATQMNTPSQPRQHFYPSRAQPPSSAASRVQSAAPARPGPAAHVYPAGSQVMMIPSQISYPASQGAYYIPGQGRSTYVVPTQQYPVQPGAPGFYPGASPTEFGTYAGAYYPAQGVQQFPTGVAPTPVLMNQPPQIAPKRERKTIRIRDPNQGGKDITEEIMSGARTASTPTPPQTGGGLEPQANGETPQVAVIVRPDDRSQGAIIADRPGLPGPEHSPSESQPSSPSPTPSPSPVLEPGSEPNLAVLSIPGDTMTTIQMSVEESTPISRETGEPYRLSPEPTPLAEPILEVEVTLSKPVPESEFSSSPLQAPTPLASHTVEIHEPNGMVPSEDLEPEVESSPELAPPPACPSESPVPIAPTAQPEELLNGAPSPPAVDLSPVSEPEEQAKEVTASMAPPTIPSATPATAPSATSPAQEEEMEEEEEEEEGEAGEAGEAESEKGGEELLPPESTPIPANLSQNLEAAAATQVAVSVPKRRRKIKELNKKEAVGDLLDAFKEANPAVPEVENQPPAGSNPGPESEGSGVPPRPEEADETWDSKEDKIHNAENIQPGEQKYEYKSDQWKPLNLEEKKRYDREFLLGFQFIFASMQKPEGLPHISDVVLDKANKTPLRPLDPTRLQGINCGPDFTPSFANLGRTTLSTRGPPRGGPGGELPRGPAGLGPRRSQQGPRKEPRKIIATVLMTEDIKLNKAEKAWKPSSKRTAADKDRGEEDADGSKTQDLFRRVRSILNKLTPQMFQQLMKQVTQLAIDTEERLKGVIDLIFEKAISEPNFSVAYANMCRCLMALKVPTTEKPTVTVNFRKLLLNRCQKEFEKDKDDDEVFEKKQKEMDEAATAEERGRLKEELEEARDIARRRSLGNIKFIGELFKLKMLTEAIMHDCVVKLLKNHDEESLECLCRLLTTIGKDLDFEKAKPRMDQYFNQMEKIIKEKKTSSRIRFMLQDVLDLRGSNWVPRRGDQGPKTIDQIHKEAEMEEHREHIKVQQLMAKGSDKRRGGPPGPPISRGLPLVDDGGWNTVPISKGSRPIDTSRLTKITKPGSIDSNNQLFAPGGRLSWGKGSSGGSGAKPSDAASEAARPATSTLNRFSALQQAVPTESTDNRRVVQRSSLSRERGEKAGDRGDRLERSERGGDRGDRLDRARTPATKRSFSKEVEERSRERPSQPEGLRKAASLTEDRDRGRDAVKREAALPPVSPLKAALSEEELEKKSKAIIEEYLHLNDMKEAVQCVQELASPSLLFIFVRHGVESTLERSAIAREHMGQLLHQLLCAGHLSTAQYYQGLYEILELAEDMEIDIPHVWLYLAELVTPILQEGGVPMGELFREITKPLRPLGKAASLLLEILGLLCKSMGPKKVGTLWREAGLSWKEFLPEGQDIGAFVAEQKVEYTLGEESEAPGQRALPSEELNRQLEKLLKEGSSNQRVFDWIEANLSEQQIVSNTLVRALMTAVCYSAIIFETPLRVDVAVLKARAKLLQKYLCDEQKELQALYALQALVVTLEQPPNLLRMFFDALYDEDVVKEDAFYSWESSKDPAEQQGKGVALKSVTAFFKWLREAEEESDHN
14-3-3 Bad PPI – inhibitors of 14-3-3 zeta/Bad binding, primary screen, biochemical, TR-FRET, bovine 14-3-3 zeta; TR-FRET 14-3-3zeta/Dy647-pBad peptide displacement, 1 h; 0.71% of 220,000 active; inhibition, % at 21.7 µM; AID 781, 2007; 14-3-3 protein zeta/delta (Bos taurus), P63103;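 active = inhibition above about 70%, limit read from the data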;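 note: 0% = full 14-3-3 plus peptide FRET controls and 100% = background without 14-3-3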
The depositor's hits bear a star; / = no result given; [ ] = remark or other dose. Rows were chosen to be rich in hits. Some 3.4% of all compounds tested hit in one or more screens of this group.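 Rule for the calls, unless noted: active = inhibition above about 30% (limit read from the data); inactive = the rest.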

SMILES	Bim-Mcl-1	NCF1 inh	Mcl1 Noxa PPI	Mcl1 Bid PPI	eIF4E 4G PPI	14-3-3 Bad PPI
CCOc1ccc(NC(=O)CNC(=O)c2ccc([N+](=O)[O-])cc2)cc1	-2	0	-2	-27	-2	-21
CCOC(=O)Cc1csc(NC(=O)c2sc3nc4ccc(CC)cc4cc3c2N)n1	5	-21	89*	91*	-29	65
O=C(Nc1ccc(N2CCOCC2)cc1)c1nc2ccccc2s1	/	-10	6	-111	-5	-4
Cc1ccccc1CSc1nnc(C)c(=O)n1N	0	-7	-5	-30	-4	-6
CC(=O)/C(=N\Nc1ccccc1)Sc1cccc2cccnc12	-4	-4	69*	-10	5	-11
Cc1c(C(=O)C(=O)N2c3ccccc3CC2C)c2ccccc2n1C (stereo not given)	0	41*	-7	-2	0	-17
O=C(CCCN1C(=O)c2ccccc2C1=O)NCCCn1ccnc1	-1	-2	19	82*	1	2
CS(=O)(=O)C1=NSC2=NC(=O)/C(=C\c3cccn3-c3ccc(Cl)cc3)C(=N)N21	14	-70	92*	-14	7	1
COC(=O)Cn1nnc(N2CCOCC2)n1	/	-13	0	3	-2	-14
COc1ccccc1NC(=O)c1ccc(COc2ccc3c(c2)CCC3)cc1	-5	-10	0	2	4	0
O=C(CN1c2ccccc2Sc2ccccc21)NNC(=O)Nc1cccc(Cl)c1	/	-5	-4	-30	1	2
O=C(O)c1[nH]c2ccc([N+](=O)[O-])cc2c1-c1ccccc1	/	-12	12	-22	1	0
COc1cc(/C=N/NC(=O)C(=O)NCc2ccco2)cc(Br)c1O	/	-2	56*	-22	13	55
COc1ccc(NC(=O)CN2CCN(Cc3ccc4c(c3)OCO4)CC2)cc1OC	-1	5	13	38	-2	62
COc1ccc(/C=C2\CCc3c2nc2ccccc2c3C(=O)O)cc1OC	/	-12	16	-16	-1	1
O=C(O)CCc1nn2c3ccccc3n(Cc3ccccc3F)c2nc1=O	0	-2	10	2	3	-9
O=C(Cc1ccccc1Cl)Nc1nc2ccccc2[nH]1	/	-11	18	-4	1	1
Nc1ccc(Sc2cc(Cl)nc(N)n2)cc1	0	-1	1	-7	2	45
NNc1nc2c(-c3ccc(F)cc3)nnn2c2ccccc12	6	-113	69*	-23	2	17
Cc1ccc(NCc2n[nH]c(=S)n2Cc2ccccc2)cc1Cl	-4	25	4	-21	-1	-15
Cc1cc(NC(=O)Cc2cccs2)no1	1	-8	102*	32	20	5
Cc1ccc(NC(=O)CC2S/C(=N/N=C/c3c[nH]c4ccccc34)NC2=O)cc1 (stereo not given)	25	7	48	57*	3	11
CCOc1ccc(CN2CCN(S(=O)(=O)c3ccc(NC(C)=O)cc3)CC2)cc1OC	-3	-4	5	52*	1	34
O=C(/C=C/c1ccc(Br)o1)NCc1ccccc1	-1	-16	72*	16	6	32
O=C(Nc1nc(-c2ccco2)c(-c2ccco2)s1)C1CC(=O)N(c2ccc3c(c2)OCCO3)C1 (stereo not given)	5	-69	75*	19	-17	-11
SMILES	Bim-Mcl-1	NCF1 inh	Mcl1 Noxa PPI	Mcl1 Bid PPI	eIF4E 4G PPI	14-3-3 Bad PPI
O=C(Nc1ccc2c(c1)OCCO2)Nc1ccc2c(c1)OCO2	2	-7	14	-47	2	-11
CCC(c1nnnn1CCOC)N1CCN(Cc2ccccc2OC)CC1 (stereo not given)	-3	-3	24	38	-2	88*
CC1(C)CN(c2ccsc2C(=O)O)C1=O	-3	-8	14	3	1	-1
C/C(NCc1cccnc1)=C(\C#N)C(=O)NCc1ccccc1	0	-13	12	-18	5	71*
O=C(Cn1c(=O)oc2cccnc21)Nc1ccccc1Oc1ccc(Cl)cc1Cl	/	-15	3	-3	0	4
O=c1oc2ccccc2cc1-c1nc2c(s1)CCc1ccccc1-2	7	-30	4	-27	2	-32
C=CCn1c(SCC#N)nnc1-c1ccc2ncccc2c1	/	-5	0	-15	98*	-6
O=C(N/N=C/c1ccncc1)c1cccc(NC(=O)c2ccccc2Cl)c1	42*	3	18	-13	2	-3
CCOC(=O)C1=C(C)OC(N)=C(C#N)C1c1cc2cc(C)ccc2nc1N1CCCCC1 (stereo not given)	-3	49*	-129	-38	5	-71
CN1C(=O)C(O)(CC(=O)/C=C/c2ccco2)c2ccccc21 (stereo not given)	0	-4	-4	-31	2	-27
O=c1[nH]cc(N(CCO)CCO)c(=O)[nH]1	/	8	14	-34	94*	0
CCOC(=O)CNC(=O)Cc1ccc(OC)cc1	/	-4	1	-4	10	3
CCc1ccccc1NC(=O)c1cccc(NC(=O)/C=C/c2ccco2)c1	-6	-21	19	-20	-4	18
CN(C)CCCOc1ccc(C(C)(C)c2ccccc2)cc1	-6	-7	-3	2	1	38
C#CCOCCOCCOCCNc1nc(N2CCN(C(=O)C(Cc3ccc(O)cc3)n3cc(C(N)CC(C)C)nn3)CC2)nc(N2CCN(C(=O)C(Cc3cc4ccccc4[nH]3)n3cc(C(N)C(C)CC)nn3)CC2)n1 (stereo not given)	-1	/	5	23	0	20
Cc1nc(SCc2c(F)cccc2Cl)n[nH]1	0	-8	2	-1	-6	85*
O=C1CCc2cc(S(=O)(=O)NCCCC(=O)N3CCN(Cc4ccc5c(c4)OCO5)CC3)ccc2N1	40*	-8	3	-55	0	-2
CCCCN(C(=S)SC)C1CCS(=O)(=O)C1 (stereo not given)	/	-15	5	-81	0	-4
